Values without a mark were called inactive. Inconclusive results are not listed. Activity calls are given as the source filed them. Unless noted, calls follow the shape of the dose curve; as a rule, active = well fitted curve in the direction sought with a large enough effect in the repeat runs; inconclusive = weak or mixed curves; inactive = no such curve, though single readings can be large; an effect the other way counts as inactive or inconclusive.

A short description of experiment [1]: qHTS assay to identify small molecule agonists of the constitutive androstane receptor (CAR) signaling pathway - cell viability counter screen (AID 1224836). Also: series mostly up to about 92 µM; nearly all actives have a fitted effect of over 45% in size. The essentials:
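Using CellTiter-Fluor, viability of HepG2 cells harbouring hCAR and CYP2B6-2.2kb was measured following 23 h incubation with a 15-concentration compound series plus PK11195 (0.75 uM final).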

A short description of experiment [2]: qHTS assay to identify small molecule antagonists of the constitutive androstane receptor (CAR) signaling pathway - cell viability counter screen (AID 1224837). Also: series mostly up to about 92 µM; nearly all actives have a fitted effect of over 45% in size. The essentials:
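Multiplexed cytotoxicity read-out for the CAR antagonist screen: double-stable HepG2-CYP2B6-hCAR cells co-treated with 50 nM CITCO (final) and compound over 15 concentrations, incubated 23 hr, then assessed by CellTiter-Fluor fluorescence.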

The target of experiment [3] is Nuclear receptor subfamily 1 group I member 3 (Homo sapiens) (UniProt Q14994). Briefly: qHTS assay to identify small molecule antagonists of the constitutive androstane receptor (CAR) signaling pathway (AID 1224838). Also: nearly all actives have a fitted effect of over 40% in size. The essentials:
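Compounds were titrated across 15 concentrations onto HepG2 cells double-stably expressing hCAR and a CYP2B6-2.2kb reporter, together with 50 nM CITCO (final). After 24 h at 37 C, luciferase activity was measured by luminescence.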

The target is the same in experiment [4]. Briefly: qHTS assay to identify small molecule agonists of the constitutive androstane receptor (CAR) signaling pathway (AID 1224839). Also: nearly all actives have a fitted effect of over 15% in size. Also: potency is read from the fitted curve at half-maximal effect.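 As to activation: HepG2 cells stably carrying human CAR and a CYP2B6 luciferase reporter; series mostly up to about 92 µM.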 The essentials: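 Double-stable HepG2 cells (hCAR, CYP2B6-2.2kb) seeded 4 h before compound addition. Exposure 24 h with 0.75 uM PK11195 final. Luciferase detected by ONE-Glo.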
For orientation: In qHTS, concentration-response curves come from the screen itself.

The nature of experiment [5]: qHTS assay to identify small molecule antagonists of the estrogen related receptor signaling pathway with the pleiotropic PPARgamma coactivator (PGC) from Tox21 10K library - cell viability counter screen (AID 1224840; active = well fitted cell-killing curve with a large enough effect in the repeat runs, not every such curve was filed as active; also: nearly all actives have a fitted effect of over 40% in size). In short, it runs like this: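 Step one, plate 2,000 PGC/ERR cells per well; step two, incubate 6 h at 37 C/5% CO2; step three, pin-transfer compounds; step four, incubate 17.5 h; step five, add CellTiter-Fluor and read fluorescence after 30 min.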

The target in experiment [6] is Thyrotropin receptor (Homo sapiens) (UniProt P16473). Briefly: qHTS assay to identify small molecule agonists of the thyroid stimulating hormone receptor (TSHR) signaling pathway (AID 1224843; calls by dose curve; also: nearly all actives have a fitted effect of over 45% in size). The essentials:
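HEK293 cells stably bearing the thyrotropin receptor were plated at 800 cells/well and challenged with compound (30 min, RT). Accumulated cAMP was quantified via cAMP-d2 competing for cryptate-tagged antibody.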

The nature of experiment [7]: qHTS assay to identify small molecule agonists of the hypoxia (HIF-1) signaling pathway - cell viability counter screen (AID 1224844; calls by dose curve; also: nearly all actives have a fitted effect of over 50% in size; also: potency is read from the fitted curve at half-maximal effect). The essentials:
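Tox21 10K compounds were added to HRE-bla ME-180 cells (0.5% dialyzed FBS) and incubated 17 hrs at 37C; ATP-based CellTiter-Glo luminescence then reported cell viability in the same wells.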

Experiment [8] in a line: qHTS assay to identify small molecule agonists of H2AX (AID 1224845; active = well fitted activation curve with a large enough effect in the signal ratio in the repeat runs, not every such curve was filed as active; the % refers to the signal ratio). The essentials:
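Phospho-H2AX Ser139 measured by HTRF (ex 320 nm; em 665 and 620 nm) after 24 hr antibody incubation. Compounds, 15 concentrations, 0.76% DMSO, were applied to CHO-K1 cells for 3hr at 37C before lysis.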

A short description of experiment [9]: qHTS assay to identify small molecule agonists of the hypoxia (HIF-1) signaling pathway (AID 1224846; active = well fitted activation curve with a large enough effect in the signal ratio in the repeat runs, not every such curve was filed as active; the % refers to the signal ratio). In short, it runs like this: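 Steps: seed ME-180 HRE-bla cells (2,000/well, 0.5% dialyzed FBS); incubate 5 hrs at 37C; pin-transfer compounds or DMSO; incubate 17 hrs; add LiveBLAzer B/G substrate CCF4-AM; measure reporter activation by FRET.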
The nature of experiment [10]: qHTS assay to identify small molecule agonists of H2AX - cell viability counter screen (AID 1224847; calls by dose curve; also: nearly all actives have a fitted effect of over 30% in size; also: potency is read from the fitted curve at half-maximal effect). In short, it runs like this: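 Quantitative HTS viability measurement: CHO-K1 wild-type cells in serum (10% FBS) medium, short 3 hr drug exposure at 37C with 0.76% DMSO, CellTiter-Glo luminescent detection.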
Experiment [11] can be described thus: qHTS RealTime-Glo MT Cell Viability Assay in HepG2 cells - 24 hour (AID 1224867). Also: nearly all actives have a fitted effect of over 50% in size. In short, it runs like this:
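Luminescence read-out: viable HepG2 cells reduce a prosubstrate to a NanoLuc substrate, giving a signal proportional to live cell number. Reads taken at 0, 8, 16, 24, 32 and 40 h of compound exposure at 37 C.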

The nature of experiment [12]: A CellTox Green Cytotoxicity Assay to monitor cytotoxicity in HEK293 cells - 0 hour (AID 1224869). Also: nearly all actives have a fitted effect of over 50% in size. In short, it runs like this:
(§1)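 Cytotoxicity was tracked continuously in HEK293 cells by a DNA-binding dye excluded from viable cells. Compounds were transferred in DMSO 5 h after seeding; fluorescence was recorded at intervals up to 40 h.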

Experiment [13] is described as follows: qHTS RealTime-Glo MT Cell Viability Assay in HepG2 cells - 40 hour (AID 1224870). Also: nearly all actives have a fitted effect of over 50% in size. The essentials:
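Real-time viability: cells seeded at 600 per well together with NanoLuc and cell-permeant prosubstrate, compounds added after 5 h incubation. Luminescence tracked at 0, 8, 16, 24, 32 and 40 h of exposure.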

A short description of experiment [14]: A CellTox Green Cytotoxicity Assay to monitor cytotoxicity in HEK293 cells - 40 hour (AID 1224871). Also: nearly all actives have a fitted effect of over 45% in size. Also: potency is read from the fitted curve at half-maximal effect. In short, it runs like this: as §1
The nature of experiment [15]: qHTS RealTime-Glo MT Cell Viability Assay in HEK293 cells - 16 hour (AID 1224872). Also: nearly all actives have a fitted effect of over 50% in size. Also: potency is read from the fitted curve at half-maximal effect. The essentials: (§2)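 Nonlytic real-time viability readout: viable cells convert prosubstrate to NanoLuc substrate, giving luminescence proportional to live cell number. HEK293, 600 cells/well, compound added after 5 h, continuous culture at 37 C.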
Experiment [16] in a line: qHTS RealTime-Glo MT Cell Viability Assay in HEK293 cells - 32 hour (AID 1224868). Also: nearly all actives have a fitted effect of over 50% in size. Also: potency is read from the fitted curve at half-maximal effect. In short, it runs like this:
as §2

Sequence of Thyrotropin receptor (Homo sapiens) (P16473 whole entry, looked up): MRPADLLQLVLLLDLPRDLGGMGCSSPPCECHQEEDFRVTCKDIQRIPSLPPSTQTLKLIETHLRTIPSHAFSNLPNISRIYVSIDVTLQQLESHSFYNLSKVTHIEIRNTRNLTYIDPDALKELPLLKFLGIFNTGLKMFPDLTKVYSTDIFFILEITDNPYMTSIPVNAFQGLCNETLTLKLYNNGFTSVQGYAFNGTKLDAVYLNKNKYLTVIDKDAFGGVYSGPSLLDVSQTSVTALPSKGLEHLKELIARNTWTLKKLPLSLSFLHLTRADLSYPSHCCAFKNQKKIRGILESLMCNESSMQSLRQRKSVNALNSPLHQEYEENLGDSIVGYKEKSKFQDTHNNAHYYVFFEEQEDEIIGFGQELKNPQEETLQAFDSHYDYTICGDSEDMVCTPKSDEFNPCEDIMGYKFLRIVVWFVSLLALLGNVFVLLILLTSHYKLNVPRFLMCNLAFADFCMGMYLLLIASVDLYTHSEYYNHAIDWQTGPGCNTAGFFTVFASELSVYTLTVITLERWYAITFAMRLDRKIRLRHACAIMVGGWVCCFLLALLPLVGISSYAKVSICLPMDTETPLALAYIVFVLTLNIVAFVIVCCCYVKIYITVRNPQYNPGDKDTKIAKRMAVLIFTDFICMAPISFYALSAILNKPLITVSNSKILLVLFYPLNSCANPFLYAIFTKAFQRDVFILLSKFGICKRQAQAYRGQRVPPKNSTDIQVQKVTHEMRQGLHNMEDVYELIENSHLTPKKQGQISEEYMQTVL
Sequence of Nuclear receptor subfamily 1 group I member 3 (Homo sapiens) (Q14994 whole entry, looked up): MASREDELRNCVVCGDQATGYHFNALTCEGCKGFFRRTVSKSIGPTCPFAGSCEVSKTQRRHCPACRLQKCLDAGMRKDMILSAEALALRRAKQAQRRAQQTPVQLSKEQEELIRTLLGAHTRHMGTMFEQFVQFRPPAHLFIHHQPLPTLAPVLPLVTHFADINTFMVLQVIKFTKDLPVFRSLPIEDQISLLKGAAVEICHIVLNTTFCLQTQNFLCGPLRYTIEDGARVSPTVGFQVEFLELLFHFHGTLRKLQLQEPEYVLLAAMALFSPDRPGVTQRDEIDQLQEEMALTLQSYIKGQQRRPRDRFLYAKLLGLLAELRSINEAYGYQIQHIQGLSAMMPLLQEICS

Consider `CC1=NC(C)OC1C` (configuration not stated), for which the Potency result in [1], in experiment [2], in [3], in experiment [4], in experiment [5] and in [6] was “inactive” throughout. Further, the Potency entry in experiment [7], in experiment [8], in experiment [9], in experiment [10], in [11] and in experiment [12] was “inactive” in each case. The Potency entry in experiment [13], in experiment [14] and in [15] was “inactive” in each case.
On to `Cc1c(C)c2c(c(C)c1O)CCC(C)(COc1ccc(CC3SC(=O)NC3=O)cc1)O2` (configuration not stated), for which the Potency result in [1], in experiment [2], in experiment [3], in experiment [4], in [5] and in [6] was “inactive” throughout. Besides, the Potency entry in [7], in experiment [8], in experiment [9], in experiment [10], in experiment [11] and in experiment [12] was “inactive” each time. Also, the Potency entry in experiment [13] and in [14] was “inactive” each time. For the same compound, the Potency in [16] was 38.9 µM (active); in experiment [15], 43.6 µM (active).
For the compound `CO[Si](CCCNc1ccccc1)(OC)OC`, the Potency result in experiment [1], in [2], in experiment [3], in experiment [4], in experiment [5] and in experiment [6] was “inactive” throughout. For the same compound, the Potency result in experiment [7], in experiment [8], in experiment [9], in experiment [10], in experiment [11] and in experiment [16] was “inactive” in each case. For the same compound, the Potency result in experiment [12], in [13], in experiment [14] and in experiment [15] was “inactive” each time.
`NNC(=O)c1cccc(C(=O)NN)c1`: the Potency entry in experiment [1], in [2], in [3], in experiment [4], in [5] and in experiment [7] was “inactive” each time. Further, the Potency entry in experiment [8], in [9], in experiment [11], in [16], in experiment [12] and in experiment [13] was “inactive” in each case. Further, the Potency result in experiment [14] and in experiment [15] was “inactive” each time.
For the compound `Nc1c(Cl)cc(Cl)cc1Cl`, the Potency result in experiment [1], in experiment [2], in [3], in experiment [4], in [5] and in experiment [6] was “inactive” each time. The Potency result in experiment [7], in experiment [8], in [9], in [10], in [11] and in [12] was “inactive” in each case. Moreover, the Potency result in experiment [13] and in experiment [15] was “inactive” throughout.
Consider `CCCCN(CCCC)C(=O)N(CCCC)CCCC`, for which the Potency result in experiment [1], in [2], in [3], in experiment [5], in experiment [7] and in [8] was “inactive” each time. In addition, the Potency result in [9], in [11], in experiment [16], in experiment [12], in experiment [13] and in experiment [14] was “inactive” in each case. Besides, the Potency entry in [15] was “inactive”. Besides, the Potency in experiment [4] was 30.6 µM (active).
Take `CCCCCCCCOc1ccccc1C(=O)Nc1ccc(C(=O)OCC[N+](C)(CC)CC)cc1`: the Potency entry in experiment [1], in experiment [2], in experiment [3], in experiment [4], in experiment [5] and in [8] was “inactive” in each case. Further, the Potency result in [9], in experiment [12] and in [13] was “inactive” each time. The Potency is 7.56 µM (active) in experiment [7], 24.7 µM (active) in experiment [10], 19 µM (active) in experiment [16] and 26.8 µM (active) in experiment [14].

Source of the values: PubChem BioAssay (Tox21).
